Assay results from PubChem BioAssay AID1159580 (chemical genetic matrix, 2015).
The campaign covered roughly 5,500 compounds. About 2,000 (36%) were called active. Not shown: some 18% with an inconclusive outcome. Some of the results follow. A number with no mark means an inactive call. No stated cut-off is given here; in the data, active means normalized growth mostly below about 0.91 (no sharp cut-off); inconclusive means no clear call, values can overlap the other calls; inactive means mostly above about 0.92.

Assay: chemical genetic growth profiling, strain panel (AID 1159580);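 further: tested at 20 µM; growth read once vehicle control cultures reached saturation at 30 °C; 1 = growth at the plate median or of vehicle wells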
Conditions: growth OD

Question: For `O=C(O)c1cccnc1`, which normalized growth (S. cerevisiae deletion strains, locus YJR075W, strain HOC1, stronger effect = lower value) is on record?
Answer: 1.06

Question: What about the normalized growth (S. cerevisiae deletion strains, locus YKL009W, strain mrt4, stronger effect = lower value) of the same molecule?
Answer: 0.982

Question: And the normalized growth (S. cerevisiae deletion strains, locus YKL068W, stronger effect = lower value)?
Answer: 0.991

Question: And the normalized growth (S. cerevisiae deletion strains, locus YKL085W, strain MDH1 (second series), stronger effect = lower value)?
Answer: 1.01

Question: And the normalized growth (S. cerevisiae deletion strains, locus YKL085W, strain MDH1, stronger effect = lower value)?
Answer: 1.01

Question: And the normalized growth (S. cerevisiae deletion strains, locus YKL160W, strain elf1, stronger effect = lower value)?
Answer: 1.01

Question: And the normalized growth (S. cerevisiae deletion strains, locus YKL190W, strain CNB1, stronger effect = lower value)?
Answer: 0.997

Question: And the normalized growth (S. cerevisiae deletion strains, locus YKR001C, strain vps1, stronger effect = lower value)?
Answer: 0.986

Question: What about the normalized growth (S. cerevisiae deletion strains, locus YKR026C, strain gcn3, stronger effect = lower value) of the same molecule?
Answer: 0.988

Question: What about the normalized growth (S. cerevisiae deletion strains, locus YKR091W, strain srl3, stronger effect = lower value) of the same molecule?
Answer: 0.996

Question: And the normalized growth (S. cerevisiae deletion strains, locus YLL001W, strain dnm1, stronger effect = lower value)?
Answer: 0.999

Question: And the normalized growth (S. cerevisiae deletion strains, locus YLL026W, stronger effect = lower value)?
Answer: 1

Question: And the normalized growth (S. cerevisiae deletion strains, locus YLL041C, strain sdh2, stronger effect = lower value)?
Answer: 0.992

Question: What about the normalized growth (S. cerevisiae deletion strains, locus YLR027C, strain aat2, stronger effect = lower value) of the same molecule?
Answer: 1

Question: And the normalized growth (S. cerevisiae deletion strains, locus YLR039C, strain RIC1, stronger effect = lower value)?
Answer: 0.982

Question: And the normalized growth (S. cerevisiae deletion strains, locus YLR058C, strain SHM2, stronger effect = lower value)?
Answer: 0.981

Question: What about the normalized growth (S. cerevisiae deletion strains, locus YLR102C, strain apc9, stronger effect = lower value) of the same molecule?
Answer: 0.997

Question: And the normalized growth (S. cerevisiae deletion strains, locus YLR113W, strain HOG1, stronger effect = lower value)?
Answer: 0.995

Question: And the normalized growth (S. cerevisiae deletion strains, locus YLR221C, strain rsa3, stronger effect = lower value)?
Answer: 1.02

Question: And the normalized growth (S. cerevisiae deletion strains, locus YLR258W, strain gsy2, stronger effect = lower value)?
Answer: 1.01

Question: And the normalized growth (S. cerevisiae deletion strains, locus YLR262C, strain YPT6 (second series), stronger effect = lower value)?
Answer: 1.01

Question: And the normalized growth (S. cerevisiae deletion strains, locus YLR262C, strain YPT6, stronger effect = lower value)?
Answer: 0.941

Question: And the normalized growth (S. cerevisiae deletion strains, locus YLR268W, strain sec22, stronger effect = lower value)?
Answer: 1.13 [resistant] (active)

Question: What about the normalized growth (S. cerevisiae deletion strains, locus YLR320W, strain mms22, stronger effect = lower value) of the same molecule?
Answer: 1.02

Question: What about the normalized growth (S. cerevisiae deletion strains, locus YLR330W, strain CHS5, stronger effect = lower value) of the same molecule?
Answer: 0.999

Question: And the normalized growth (S. cerevisiae deletion strains, locus YLR342W, strain FKS1 (second series), stronger effect = lower value)?
Answer: 0.999

Question: And the normalized growth (S. cerevisiae deletion strains, locus YLR342W, strain FKS1, stronger effect = lower value)?
Answer: 0.992

Question: What about the normalized growth (S. cerevisiae deletion strains, locus YLR357W, strain rsc2, stronger effect = lower value) of the same molecule?
Answer: 0.991

Question: What about the normalized growth (S. cerevisiae deletion strains, locus YLR370C, strain arc18, stronger effect = lower value) of the same molecule?
Answer: 1

Question: What about the normalized growth (S. cerevisiae deletion strains, locus YLR371W, strain rom2, stronger effect = lower value) of the same molecule?
Answer: 0.985

Question: What about the normalized growth (S. cerevisiae deletion strains, locus YLR384C, strain iki3, stronger effect = lower value) of the same molecule?
Answer: 1.01

Question: And the normalized growth (S. cerevisiae deletion strains, locus YLR418C, strain cdc73, stronger effect = lower value)?
Answer: 1.04

Question: What about the normalized growth (S. cerevisiae deletion strains, locus YML016C, strain PPZ1, stronger effect = lower value) of the same molecule?
Answer: 1.01

Question: What about the normalized growth (S. cerevisiae deletion strains, locus YML032C, strain rad52, stronger effect = lower value) of the same molecule?
Answer: 1.05

Question: And the normalized growth (S. cerevisiae deletion strains, locus YML120C, strain ndi1, stronger effect = lower value)?
Answer: 0.993

Question: What about the normalized growth (S. cerevisiae deletion strains, locus YML124C, strain tub3, stronger effect = lower value) of the same molecule?
Answer: 0.995

Question: And the normalized growth (S. cerevisiae deletion strains, locus YMR058W, strain fet3, stronger effect = lower value)?
Answer: 0.996

Question: What about the normalized growth (S. cerevisiae deletion strains, locus YMR078C, strain ctf18, stronger effect = lower value) of the same molecule?
Answer: 0.991

Question: What about the normalized growth (S. cerevisiae deletion strains, locus YMR125W, strain sto1, stronger effect = lower value) of the same molecule?
Answer: 0.979

Question: What about the normalized growth (S. cerevisiae deletion strains, locus YMR129W, stronger effect = lower value) of the same molecule?
Answer: 0.97

Question: And the normalized growth (S. cerevisiae deletion strains, locus YMR205C, strain PFK2, stronger effect = lower value)?
Answer: 1.04

Question: What about the normalized growth (S. cerevisiae deletion strains, locus YMR223W, strain ubp8, stronger effect = lower value) of the same molecule?
Answer: 1

Question: What about the normalized growth (S. cerevisiae deletion strains, locus YMR231W, strain pep5, stronger effect = lower value) of the same molecule?
Answer: 1

Question: And the normalized growth (S. cerevisiae deletion strains, locus YMR263W, strain SAP30, stronger effect = lower value)?
Answer: 1.01

Question: What about the normalized growth (S. cerevisiae deletion strains, locus YMR307W, strain GAS1, stronger effect = lower value) of the same molecule?
Answer: 0.938

Question: What about the normalized growth (S. cerevisiae deletion strains, locus YNL067W, strain RPL9B, stronger effect = lower value) of the same molecule?
Answer: 1.03

Question: And the normalized growth (S. cerevisiae deletion strains, locus YNL071W, strain lat1, stronger effect = lower value)?
Answer: 0.975

Question: What about the normalized growth (S. cerevisiae deletion strains, locus YNL128W, strain TEP1, stronger effect = lower value) of the same molecule?
Answer: 0.971

Question: And the normalized growth (S. cerevisiae deletion strains, locus YNL153C, strain GIM3, stronger effect = lower value)?
Answer: 1.03

Question: And the normalized growth (S. cerevisiae deletion strains, locus YNL183C, strain NPR1, stronger effect = lower value)?
Answer: 0.961

Question: And the normalized growth (S. cerevisiae deletion strains, locus YNL209W, strain ssb2, stronger effect = lower value)?
Answer: 0.99

Question: What about the normalized growth (S. cerevisiae deletion strains, locus YNL233W, strain BNI4, stronger effect = lower value) of the same molecule?
Answer: 1.05

Question: What about the normalized growth (S. cerevisiae deletion strains, locus YNL248C, strain rpa49, stronger effect = lower value) of the same molecule?
Answer: 1.01

Question: And the normalized growth (S. cerevisiae deletion strains, locus YNL250W, strain rad50, stronger effect = lower value)?
Answer: 0.991

Question: What about the normalized growth (S. cerevisiae deletion strains, locus YNL271C, strain bni1, stronger effect = lower value) of the same molecule?
Answer: 0.992

Question: What about the normalized growth (S. cerevisiae deletion strains, locus YNL298W, strain CLA4, stronger effect = lower value) of the same molecule?
Answer: 0.977

Question: And the normalized growth (S. cerevisiae deletion strains, locus YNL307C, strain MCK1, stronger effect = lower value)?
Answer: 1.02

Question: What about the normalized growth (S. cerevisiae deletion strains, locus YNL322C, strain KRE1 (second series), stronger effect = lower value) of the same molecule?
Answer: 0.997

Question: And the normalized growth (S. cerevisiae deletion strains, locus YNL322C, strain KRE1, stronger effect = lower value)?
Answer: 0.996

Question: What about the normalized growth (S. cerevisiae deletion strains, locus YNR049C, strain mso1, stronger effect = lower value) of the same molecule?
Answer: 0.994

Question: What about the normalized growth (S. cerevisiae deletion strains, locus YNR052C, strain pop2, stronger effect = lower value) of the same molecule?
Answer: 1

Question: And the normalized growth (S. cerevisiae deletion strains, locus YOL006C, strain TOP1, stronger effect = lower value)?
Answer: 1.03

Question: And the normalized growth (S. cerevisiae deletion strains, locus YOL012C, strain htz1)?
Answer: 1.06

Question: And the normalized growth (S. cerevisiae deletion strains, locus YOL147C, strain pex11, stronger effect = lower value)?
Answer: 1

Question: What about the normalized growth (S. cerevisiae deletion strains, locus YOR001W, strain rrp6, stronger effect = lower value) of the same molecule?
Answer: 0.977

Question: What about the normalized growth (S. cerevisiae deletion strains, locus YOR061W, strain CKA2, stronger effect = lower value) of the same molecule?
Answer: 0.97

Question: What about the normalized growth (S. cerevisiae deletion strains, locus YOR069W, strain VPS5, stronger effect = lower value) of the same molecule?
Answer: 0.996

Question: And the normalized growth (S. cerevisiae deletion strains, locus YOR070C, strain gyp1, stronger effect = lower value)?
Answer: 1

Question: What about the normalized growth (S. cerevisiae deletion strains, locus YOR080W, strain dia2, stronger effect = lower value) of the same molecule?
Answer: 0.993

Question: And the normalized growth (S. cerevisiae deletion strains, locus YOR083W, strain WHI5, stronger effect = lower value)?
Answer: 1.03

Question: And the normalized growth (S. cerevisiae deletion strains, locus YOR106W, strain vam3, stronger effect = lower value)?
Answer: 1.05

Question: What about the normalized growth (S. cerevisiae deletion strains, locus YOR136W, strain idh2, stronger effect = lower value) of the same molecule?
Answer: 1

Question: And the normalized growth (S. cerevisiae deletion strains, locus YOR144C, strain elg1, stronger effect = lower value)?
Answer: 0.995

Question: What about the normalized growth (S. cerevisiae deletion strains, locus YOR184W, strain ser1, stronger effect = lower value) of the same molecule?
Answer: 1.03

Question: And the normalized growth (S. cerevisiae deletion strains, locus YOR231W, strain MKK1, stronger effect = lower value)?
Answer: 1.01

Question: And the normalized growth (S. cerevisiae deletion strains, locus YOR265W, strain rbl2, stronger effect = lower value)?
Answer: 1

Question: And the normalized growth (S. cerevisiae deletion strains, locus YOR270C, strain vph1, stronger effect = lower value)?
Answer: 0.978

Question: And the normalized growth (S. cerevisiae deletion strains, locus YOR290C, strain snf2, stronger effect = lower value)?
Answer: 0.996

Question: And the normalized growth (S. cerevisiae deletion strains, locus YOR316C, strain cot1, stronger effect = lower value)?
Answer: 0.998

Question: And the normalized growth (S. cerevisiae deletion strains, locus YPL051W, strain arl3, stronger effect = lower value)?
Answer: 1.05

Question: And the normalized growth (S. cerevisiae deletion strains, locus YPL055C, strain LGE1, stronger effect = lower value)?
Answer: 1.01

Question: And the normalized growth (S. cerevisiae deletion strains, locus YPL078C, strain atp4, stronger effect = lower value)?
Answer: 0.999

Question: What about the normalized growth (S. cerevisiae deletion strains, locus YPL106C, strain sse1, stronger effect = lower value) of the same molecule?
Answer: 1.03

Question: And the normalized growth (S. cerevisiae deletion strains, locus YPL240C, strain hsp82, stronger effect = lower value)?
Answer: 1.01

Question: What about the normalized growth (S. cerevisiae deletion strains, locus YPL241C, strain CIN2, stronger effect = lower value) of the same molecule?
Answer: 0.992

Question: What about the normalized growth (S. cerevisiae deletion strains, locus YPL256C, strain CLN2, stronger effect = lower value) of the same molecule?
Answer: 1.01

Question: What about the normalized growth (S. cerevisiae deletion strains, locus YPR119W, strain clb2, stronger effect = lower value) of the same molecule?
Answer: 0.998

Question: What about the normalized growth (S. cerevisiae deletion strains, locus YPR141C, strain kar3, stronger effect = lower value) of the same molecule?
Answer: 0.991

Question: And the normalized growth (S. cerevisiae deletion strains, locus YPR163C, strain tif3, stronger effect = lower value)?
Answer: 0.995

Question: What about the normalized growth (S. cerevisiae deletion strains, locus YPR167C, strain met16, stronger effect = lower value) of the same molecule?
Answer: 1

Question: And the normalized growth (S. cerevisiae deletion strains, strain wtn01, stronger effect = lower value)?
Answer: 1.04

Question: And the normalized growth (S. cerevisiae strains, strain wild type, stronger effect = lower value)?
Answer: 0.995
